# KB-V1 MDR tox: KB-V1 MDR subline cytotoxicity; KB-V1 MDR cells viability, CellTiter-Glo, 72 h; Potency, µM (titrated, usually from 46.1 µM), hits mostly cytotoxic; 400,000 tested, 3.4% active; AID 1347076; further: on the % scale 0 is the no-effect control and ±100 the full control effect; nearly all actives have a fitted effect of over 60% in size
#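 In this primary screen, KB-V1 cells overexpressing P-gp are incubated with library compounds (lowest to highest concentration) for 72 h at 37 degrees C before a luminescent ATP viability read.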
# ELG1 repair inh: ELG1-dependent DNA repair inhibition; HEK293T ELG1-luciferase reporter, luminescence, 16 h; DNA damage induced by 5-fluorouridine; Potency, µM (series often up to 46.1 µM), for the others: at the highest dose activity change, negative = inhibition, most hits filed as inhibitors; 330,000 tested, 2.3% active; AID 504467; further: on the % scale 0 is the no-effect control and ±100 the full control effect; nearly all actives have a fitted effect of over 55% in size
#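 Overnight (16 hr) co-exposure of 2,000 cells/well to 5-fluorouridine and compound at 37 °C preceded detection. Luciferase was quantified via ONE-Glo luminescence; loss of signal denotes inhibition.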
# SW480 rerep: DNA re-replication induction in SW480 cells; AID 624297; SW480 DNA re-replication, Hoechst DNA content imaging, 48 h; Potency, µM (series often up to 46.1 µM), for the others: at the top dose re-replication activation, actives largely listed as activators; 340,000 tested, 1.8% active; further: % of control where 0% means no effect; nearly all actives have a fitted effect of over 55% in size
#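 Treated cells incubate 48 hr (37 C, 5% CO2), are stained 40 min with Hoechst, and nuclear fluorescence is enumerated; a rise in nuclei with high DNA signal marks re-replication.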
# MCF10A rerep: DNA re-replication induction in MCF 10a cells. Potency, µM (highest dose often 46.1 µM), for inactives: at the top dose activity, positive = re-replication, most hits filed as activators. 350,000 tested, 2.9% active. MCF 10A DNA re-replication, Hoechst nuclear intensity, 48 h; further: % of control where 0% means no effect; nearly all actives have a fitted effect of over 50% in size
# KB-3-1 tox: KB-3-1 parental cell cytotoxicity; KB-3-1 viability, CellTiter-Glo ATP luminescence, 72 h; Potency, µM (titrated, usually from 46.1 µM), most hits filed as cytotoxic; 400,000 tested, 1.4% active; further: on the % scale 0 is the no-effect control and ±100 the full control effect; nearly all actives have a fitted effect of over 60% in size
#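 Screening of KB-3-1 cells (DMEM, 10% FBS, phenol-red free) ran from lowest to highest compound concentration; after 72 h at 37 °C viability was read luminescently and curves fitted.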
# Starred values were filed as active, the others as inactive; i = inactive; ? = inconclusive; / = not tested or not shown; [ ] = remark or other dose. A selection: hits, their analogues and other compounds. The true share with any hit is near 8.2%. The call rests on the fitted dose curve; in most records, active means well fitted curve in the direction sought with a large enough effect; inconclusive means small, poorly fitted or top-dose-only effect, or another doubt; inactive means no such curve, though single readings can be large; an effect the other way counts as inactive or inconclusive. Potency means the concentration at half of the fitted maximal effect.
SMILES,KB-V1 MDR tox,ELG1 repair inh,SW480 rerep,MCF10A rerep,KB-3-1 tox
O=C(Nc1ccccc1)C1=C[C@@H](C2CC2)C[C@@H](OCCCCO)O1,7.31µM*,?,-11.4%,-7.9%,i
COc1ccc(CN2C(=O)CN(S(C)(=O)=O)CC2(C)C(=O)NCc2ccccc2)cc1OC (stereo unspecified),i,/,/,/,i
Cc1cc(C(=O)CSc2nnc(Nc3ccccc3F)s2)c(C)n1CC1CCCO1 (stereo unspecified),i,?,17.4%,?,i
Cc1cc(O)c(C(C)C)cc1Cl,/,/,-9.8%,1.5%,/
CCC(C)NC(=O)c1ccccc1NC(=O)c1ccc(CSc2ccccc2)cc1 (stereo unspecified),11.6µM*,-6.5%,4.1%,?,i
CCc1ccc(N2C(=O)Cc3c2nc(N)c(C#N)c3N)cc1,?,?,3.6%,6.5%,i
O=C(NC(c1ccccc1)c1ccccc1)c1ccc(Br)o1,i,15.4%,?,13.2%,i
CN(C)c1ccc(-c2ccnc3c2CC(C)(C(=O)NCC2CCOCC2)O3)cc1 (stereo unspecified),?,/,/,/,i
C=CCN1C(c2cccc(C(F)(F)F)c2)=CS/C1=C(/C#N)c1nnc(N2CCOCC2)n1-c1ccccc1,4.11µM*,?,-32.8%,?,?
O=c1oc(-c2ccccc2)cc(Cl)c1Cl,?,?,9.2µM*,2.91µM*,?
O=C(NCCCOc1ccc([N+](=O)[O-])cc1Cl)OCc1ccccc1,?,/,-3.1%,9.2%,i
Cc1cccn2c(=O)nc(SCC(=O)NC3CCCCC3)nc12,i,17.4%,-92.5%,-2.6%,i
CCN(CC)c1ccc2c(C)c(-c3ccc(N)cc3)c(=O)oc2c1,i,16.0%,8.2µM*,3.66µM*,?
CCOc1ccc(NC(=O)N(Cc2ccc(CC)cc2)Cc2cn[nH]c2-c2ccc(OC)cc2)cc1,i,/,/,/,?
Cc1cc(C)c(S(=O)(=O)N2CCN(CCN3C(=O)c4cccc5cccc(c45)C3=O)CC2)cc1[N+](=O)[O-],/,3.66µM*,-10.6%,-10.6%,/
Cc1ccc(-c2nnc(Nc3ccc(C(=O)N(C)C)cc3)c3ccccc23)cc1S(=O)(=O)N(C)C,?,/,/,/,i
O=C(NNC(=S)NC1CCCCC1)c1cccs1,23.1µM*,14.7%,15.5%,-1.3%,i
Nc1c(C(=O)NCc2ccco2)c2nc3ccccc3nc2n1CCc1ccccc1,?,?,7.31µM*,1.84µM*,i
COC(=O)c1c(NC(=O)COC(=O)c2ccc(O)cc2)sc2c1CCCCC2,i,?,?,13µM*,i
COCCCNC(=S)N(Cc1ccccc1)Cc1ccccc1,18.4µM*,-6.8%,-4.8%,16.8%,i
CNS(=O)(=O)c1cn(CC(=O)Nc2cccc(OC)c2)cc1S(=O)(=O)NC,?,/,/,/,i
Cc1nc(-c2ccc(C(=O)Nc3ccccc3F)cc2)cs1,11.6µM*,?,-7.9%,-1.8%,?
COC(=O)[C@@]1(Cc2ccc(F)cc2)[C@H]2c3cc(C(=O)N(C)C)n(Cc4ccc(S(C)(=O)=O)cc4)c3C[C@H]2CN1C(=O)c1ccccc1,?,/,/,/,i
O=C(CN1C(=O)COc2ccc(S(=O)(=O)N3CCCCC3)cc21)NCc1ccc(Cl)cc1,i,9.8%,14.9%,2.9%,i
CC(C)Cc1ccc(C(C)/C=C2/CCC(CN3CCCCC3)C2=O)cc1 (stereo unspecified),?,/,?,14.6µM*,?
SMILES,KB-V1 MDR tox,ELG1 repair inh,SW480 rerep,MCF10A rerep,KB-3-1 tox
CC(C)CNS(=O)(=O)c1ccc(CCC(=O)N2CCN(c3ccc(F)cc3)CC2)cc1,i,11.6µM*,-39.7%,-0.6%,i
COc1ccccc1NC(=O)CN1CCN(CC(=O)Nc2ccc(Cl)c(C(F)(F)F)c2)CC1,?,18.4µM*,0.9%,?,?
CCOc1ccc(N2C(=O)CC(Sc3nc(C)cc(C)c3C#N)C2=O)cc1 (stereo unspecified),?,0.0%,-2.3%,1.9%,i
c1ccc(CNc2c(-c3cccc(SC4CCCCC4)c3)nc3ccccn23)cc1,i,?,6.51µM*,18.4µM*,i
O=c1c(-c2ccccc2)c(-c2ccccc2)oc2cc(O)cc(O)c12,i,-22.5%,-1.3%,1.6%,i
COc1cc2c(cc1OC)C(C)N(C(=O)c1cc3c(C)cc(C)cc3[nH]1)CC2 (stereo unspecified),?,16.4µM*,?,?,?
O=C(Cc1cc2ccccc2o1)NCc1ccc(F)cc1,?,-26.7%,?,11.6µM*,i
COc1ccc(/C=C/C(=O)NC(=S)NNC(=O)c2cc(OC)c(OC)c(OC)c2)cc1,?,7.3µM*,-3.2%,2.9%,i
COc1ccc(-c2cc(C(F)(F)F)nc(NCc3ccccc3)n2)cc1OC,i,/,/,/,i
Cc1cccn2c(=O)c(/C=C(\C#N)C(=O)NCc3ccco3)c(N3CCCCC3)nc12,i,18.4µM*,-2.8%,6.4%,i
CCC(CC)NC(=O)c1cc2c(C)nn(Cc3ccccc3Cl)c2s1,14.6µM*,?,?,?,?
Cc1cccc(CN2CCN(C(c3ccccc3)c3ccc(Cl)cc3)CC2)c1 (stereo unspecified),?,0.3%,7.1%,23.1µM*,i
Nc1ncnc2oc(-c3ccco3)c(-c3ccco3)c12,20.6µM*,?,-2.9%,6.3%,i
COCCNC(=O)C1(C)CCN(C(=O)C2(c3ccc(Cl)cc3)CCCC2)C1 (stereo unspecified),i,/,/,/,i
CC(C)CC(NC(=O)/C(=C/c1ccco1)NC(=O)c1ccc(Br)o1)C(=O)O (stereo unspecified),i,0.0%,-0.8%,-7.3%,i
O=c1/c(=C\c2cccn2-c2ccccc2)sc2nc3ccccc3n12,i,?,-6.3%,?,i
C=CCN1C(=O)/C(=C/c2ccc(O)cc2)S/C1=N/c1nccs1,i,-19.1%,4.8%,23.1µM*,i
CCOc1cc(N2CCOCC2)c(OCC)cc1NS(=O)(=O)c1ccc(Cl)s1,5.17µM*,19.4%,18.4µM*,6.31µM*,6.51µM*
OCCN=c1cc(-c2ccccc2)oc2ccc(Cl)cc12,16.4µM*,?,?,?,?
Cc1ccc(NS(=O)(=O)c2cc(NC(=O)C(C)Oc3ccccc3)ccc2C)c(C)c1 (stereo unspecified),18.4µM*,?,2.3%,23.3%,?

# Screens deposited in PubChem by National Center for Advancing Translational Sciences (NCATS).
